# High-throughput results as filed in PubChem BioAssay.
# The list is a sample of the results.
# aSyn 5UTR act: Activators working through SNCA 5'UTR binding (MLPCN). activity score, % (tested at 7.5 µM), hits read low. 7.1% of 300,000 active. alpha-synuclein 5'UTR reporter, activators screen; in the data active = activity score below about -60%
# The depositor's hits bear a star.
SMILES,aSyn 5UTR act
COCCCNC(=S)NNC(=S)Nc1ccccc1,-65*
Cc1ccc2nsnc2c1S(=O)(=O)N(CCO)Cc1cc2cc3c(cc2[nH]c1=O)OCCO3,-90*
CC(=O)N/N=C/c1ccccc1OCCOc1cccc(C)c1,-76*
O=C(Nc1cc2c(cc1C(=O)O)OCCCO2)c1ccc(C(F)(F)F)cc1,-94*
COc1ccc(CNc2nc(Cl)c(C#N)s2)cc1,-95*
Oc1ccccc1N=Nc1nc(-c2ccccc2)c(-c2ccccc2)[nH]1,107
CN(C)S(=O)(=O)c1cccc(C(=O)N=C2N=C3C=CC(Cl)=CN3Cc3ccccc32)c1,-105*
CCC1=[N+](CC(=O)c2ccc(C)cc2)CCn2c(C)ccc21,-194*
C=CC[n+]1c(/C=C2\C=Cc3cc(C)ccc3N2CC)ccc2ccccc21,67
COc1ccc(CCn2c(=N)c(C(=O)NCCN3CCOCC3)cc3c(=O)n4cccc(C)c4nc32)cc1OC,-93*
COc1ccc(CC2(CO)COc3ccccc3C2=O)cc1 (configuration not stated),-64*
COc1cccc(N2CCN(c3ncccn3)CC2)c1,-104*
Cc1ccc2nc(C3CCCCC3)[nH]c2c1,-93*
Cc1ccc(C(=O)N/N=C\c2sccc2C)cn1,-75*
COc1ccc(-c2cc3ncnc(Cl)c3s2)cc1,-69*
COc1ccccc1-c1nc(COc2ccc(Cl)cc2Cl)no1,-204*
O=C(Nc1ccc(N2CCOCC2)nc1)c1ccc(Cl)cc1,-73*
Cc1ccc(C(=O)N/N=C/c2c(O)ccc3ccccc23)cn1,62
CN1N=C2c3ccccc3CCC2C1c1ccc(F)cc1 (configuration not stated),-110*
CC(=O)c1cccc(NC(=O)Nc2ccccc2)c1,-96*
CCn1ncc(/C=C/C(=O)c2ccccc2)c1C,-70*
CCOC(=O)c1c(CNc2ccncc2)n(C)c2cc(Br)c(O)cc12,-62*
O=[N+]([O-])c1ccc(N2CCN(c3ccccc3F)CC2)nc1,-66*
O=C(Nc1ccccc1)C1=C[C@@H](c2ccc3c(c2)OCO3)C[C@@H](OCCCCO)O1,-112*
Clc1cc(NCc2cccs2)ccc1N1CCOCC1,-105*
SMILES,aSyn 5UTR act
CCOC(=O)c1sc(N2C(=O)C(O)=C(C(=O)c3ccco3)C2c2cccc(Cl)c2)nc1C (configuration not stated),-81*
CCOc1ccc2oc(C(=O)Nc3ccc4c(c3)OCO4)c(C)c2c1,-176*
CC(C)c1ccc(NC(=O)COc2ccc(F)cc2C(=O)c2cnn(-c3ccccc3)c2)cc1,-115*
O=C(NC1CCCCCCC1)c1cc(F)c(F)cc1Cl,-81*
O=C(Nc1nc(-c2cccs2)cs1)c1ccc(S(=O)(=O)N2CCCC2)cc1,-96*
Cc1nc(-c2ccc3c(c2)OCCO3)cs1,-122*
O=C(N/N=C/c1ccc2c(c1)OCO2)c1cccc(NC(=O)c2ccccc2Cl)c1,-158*
Cc1sc(NC(=O)c2sc3nc4c(C)cccc4cc3c2N)c(C#N)c1C,-119*
O=[N+]([O-])c1ccccc1/C=C/C=N/N1CCCCC1,-205*
CS(=O)(=O)N1CCc2cc(C(=O)Nc3ccccc3Cl)ccc21,-96*
O=[N+]([O-])c1ccc(O)c(NC(=S)Nc2ccccc2)c1,-157*
C/C(=N\NC(=O)c1ccncc1)c1cccc(NC(=O)c2ccc(C(C)(C)C)cc2)c1,-123*
O=[N+]([O-])c1ccc(Cc2nnc(-c3ccc(F)cc3)o2)cc1,-86*
COC(=O)c1ccc(NC(=O)c2ccc3nc(C)sc3c2)cc1,-180*
CC(C)Oc1cccc(C(=O)Nc2ccc(N3CCN(C)CC3)cc2)c1,-76*
C[C@@H]1CN(C(=O)c2cc(COc3cccc(C(F)(F)F)c3)on2)C[C@H](C)O1,-138*
Cc1ccc(Nc2ncc3c(n2)CC(C)CC3=O)c(C)c1 (configuration not stated),-82*
CCCC(=O)N1CCN(c2ccc(NC(=O)c3ccc([N+](=O)[O-])o3)cc2Cl)CC1,-118*
COc1ccc(-c2noc(CCCC(=O)NC3CCCC3)n2)cc1,62
CCOC(=O)COn1c(=O)c(-c2cc3ccccc3o2)[n+]([O-])c2ccccc21,-114*
CCC(=O)Nc1nc(-c2ccc3c(c2)CC(C)N3S(C)(=O)=O)cs1 (configuration not stated),-70*
CCOC(=O)C(=O)Nc1nc(-c2ccc3c(c2)CCN3C(=O)C2CC2)c(C)s1,-76*
COCC(C)n1c(C)cc(C(=O)CSc2ncccn2)c1C (configuration not stated),-76*
CC1C2CC(C/C2=N/NC(=O)c2cccs2)C1(C)C (configuration not stated),-74*
N#Cc1c(Cl)nsc1NC(=O)c1ccccc1,-66*
SMILES,aSyn 5UTR act
CCC(=O)c1ccc(OC(=O)N2CCOCC2)cc1,-70*
CCN1CCN(c2c(Cl)cccc2NC(=O)c2ccc([N+](=O)[O-])o2)CC1,79
CCN(CC)S(=O)(=O)c1cccc(C(=O)N/N=C/c2cccc(O)c2O)c1,66
COc1cc(/C=N/n2c(C)n[nH]c2=S)ccc1OCc1ccc(F)cc1,-114*
COc1cccc(C2=CC(c3ccc(OC)c(OC)c3OC)n3nnnc3N2)c1 (configuration not stated),-67*
COc1ccc2c(c1)CCC/C2=N\Nc1nc(C(=O)NN)cs1,-92*
COc1ccc(C(=O)C(CN2CCCC2)c2ccccc2)cc1 (configuration not stated),-112*
O=C(NCc1ccccc1)c1cc(-c2cccs2)on1,-95*
FC(F)(F)c1nc2ccccc2n2c(-c3ccc(Cl)cc3)nnc12,108
Cc1ccc(/C=N/Nc2cccc3cccnc23)c(O)c1,-271*
COc1cccc(NC(=S)NCc2cccs2)c1,-72*
O=C(NNC(=S)Nc1ccc(Cl)c(Cl)c1)c1ccccn1,68
COc1ccc(NC(=O)CCC(=O)N/N=C/c2ccc([N+](=O)[O-])s2)cc1,-79*
CCn1c(O)c(/C=C2\C=NN=C2c2ccccc2)sc1=S,67
Cc1ccsc1/C=N/NC(=O)c1sccc1C,-167*
Cc1cc(NC(c2ccc(Cl)cc2)c2ccc3cccnc3c2O)no1 (configuration not stated),85
c1ccc(Nc2scc(-c3ccccc3)[n+]2Cc2ccco2)cc1,-222*
CCN(CC)c1ccc(/C=N/Nc2nc(C)cc(=O)[nH]2)c(O)c1,95
COc1cc(Cl)ccc1OCc1cc(C(=O)N2C[C@]3(C)C[C@H]2CC(C)(C)C3)no1,-87*
O=C(N/N=C/c1ccc(Cl)cc1)Nc1ccccc1,-170*
O=C(Nc1cccc(-c2csc(Nc3ccccc3)n2)c1)c1cc([N+](=O)[O-])cc(C(F)(F)F)c1,-87*
COc1cc(/C=N/NC(=O)c2ccc(O)cc2)ccc1OCC(=O)Nc1cccc([N+](=O)[O-])c1,-82*
Cc1cc(N/N=C/c2c(O)ccc3ccccc23)nc(-c2ccccc2O)n1,72
CC(=O)COc1ccc2c(c1C)O/C(=C\c1ccco1)C2=O,-213*
COc1ccc(NC(=O)Nc2ccccc2F)c([N+](=O)[O-])c1,-139*
CCCCCOc1ccc(C(=O)CCN2CCOCC2)cc1,-72*
Cc1ccc(C2=N/C(=C\N3CCCCC3)C(=O)O2)cc1,-105*
COc1ccccc1C(=O)Nc1nnc(SCC(=O)Nc2ccc3c(c2)oc2ccccc23)s1,-152*
